Assay results reported in PubChem BioAssay (NCI).
This is part of a sample that, as a whole, favours compounds with a hit. Of some 79,000 tested, about 15% had one in any assay. No stated cut-off is given here; in the data, active means growth inhibition above about 70%; inactive means the rest.

Assays:
[1] = NCI Yeast Anticancer Drug Screen. Data for the rad50 strain (AID 155);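 further: 0% = growth of vehicle-only cultures of the same strain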; conditions: S. cerevisiae rad50 strain growth inhibition; at 50.0 µM; active compounds read high
How it was run: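 DNA repair mutant yeast, compound exposure, growth read-out; inhibition is taken relative to vehicle.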

[2] = NCI Yeast Anticancer Drug Screen. Data for the mec2-1 strain (AID 157); conditions: S. cerevisiae mec2-1 strain, at 50.0 µM, active compounds read high
How it was run: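 Using mec2-1 yeast: add compound, measure growth, express inhibition versus vehicle-treated cultures.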

[3] = NCI Yeast Anticancer Drug Screen. Data for the sgs1 mgt1 strain (AID 161);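 further: 0% = growth of cultures given vehicle only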; conditions: S. cerevisiae sgs1 mgt1 strain, at 50.0 µM, active compounds read high
How it was run: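 Percent growth inhibition was derived by comparing compound-exposed mutant yeast with vehicle-exposed cultures. The strain carries alterations in DNA damage repair.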

[4] = NCI Yeast Anticancer Drug Screen. Data for the cln2 rad14 strain (AID 165);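 further: 0% = growth equal to vehicle treated cultures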; conditions: S. cerevisiae cln2 rad14 strain, at 50.0 µM, active compounds read high
How it was run: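 Yeast strain cln2 rad14, bearing defects in cell cycle control and DNA repair, serves as the test system; values reflect growth inhibition compared with vehicle.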

[5] = NCI Yeast Anticancer Drug Screen. Data for the bub3 strain (AID 167); conditions: S. cerevisiae bub3 mutant strain, at 50.0 µM, active compounds read high
How it was run: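 In this screen, a yeast mutant lacking normal mitotic checkpoint function is challenged with compound. Relative growth versus vehicle gives the inhibition value.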

[6] = NCI Yeast Anticancer Drug Screen. Data for the mlh1 rad18 strain (AID 175); conditions: S. cerevisiae mlh1 rad18 strain growth inhibition; at 50.0 µM; active compounds read high
How it was run: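 Steps: expose repair-defective yeast to compound; measure growth; express inhibition against vehicle-treated controls.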

Measured: growth inhibition

CC[O-].CC[O-].O=Nc1ccc2cc([O-])ccc2c1.O=Nc1ccc2cc([O-])ccc2c1.[Ti+4]
inactive: [1] 34.9% | [2] 44.9% | [3] 59.5% | [4] 45% | [5] 52.6% | [6] 15.9%

Cc1cc(=O)[nH]c(/N=C(\N)Nc2ccc(Br)c(C(F)(F)F)c2)n1
inactive: [1] 10.1% | [2] 2.85% | [3] -3.8% | [4] 6.55% | [5] -1.5% | [6] 2.9%

O=C(c1ccccc1)[C@@H]1C[C@H](Sc2ccccc2)c2cc(Cl)ccc2N1
inactive: [1] 39.7% | [2] -10.5% | [3] 4.1% | [4] 23.8% | [5] 0.8% | [6] -3.5%

O=C(Nc1ccccc1[N+](=O)[O-])C(=O)C(C(=O)c1ccccc1-c1ccccc1)C1OC(=O)c2ccccc21 (stereo unspecified)
inactive: [1] 10.9% | [2] 0.6% | [3] 6.05% | [4] -51.4% | [5] 2.3% | [6] 9.55%

CC1CCC2(CC1)NN=c1s/c(=C\c3ccc(O)cc3)c(=O)n1N2 (stereo unspecified)
inactive: [1] -9.3% | [2] -1.7% | [3] -21.9% | [4] 8.55% | [5] -21.2% | [6] -19.9%

c1ccc(B2OCC(C3OB(c4ccccc4)OC4COB(c5ccccc5)OC43)O2)cc1 (stereo unspecified)
inactive: [1] 32.5% | [2] -2.45% | [3] -1.2% | [4] -30.9% | [5] -23.2% | [6] 23.6%

COc1ccc(C2CC2c2ccc(C#N)cc2)cc1 (stereo unspecified)
inactive: [1] 7.05% | [2] -6.4% | [3] -1% | [4] -40.6% | [5] 6.25% | [6] -22.8%

CC(=O)OCCC(OC(C)=O)c1ccccn1 (stereo unspecified)
inactive: [1] -13.9% | [2] -13.1% | [3] -9.1% | [4] -2.95% | [5] 3.95% | [6] -18.6%

CC(=O)Nc1cc2ccccc2oc1=O
inactive: [1] -5.5% | [2] -25.1% | [3] -4.65% | [4] 2.25% | [5] -11.8% | [6] 0.75%

CC(=O)Nc1ccc(S(=O)(=O)N=S(c2ccccc2)c2ccccc2)cc1
inactive: [1] 14.7% | [2] 3.05% | [3] 8.45% | [4] 10.8% | [5] -7.2% | [6] -0.25%

C/C(=C\Cc1cc(O)c(C)cc1O)CC/C=C(\C)Cc1cc(C)co1
inactive: [1] -14.9% | [2] -19.7% | [3] -35.5% | [4] 17.9% | [5] -1.3% | [6] -8.75%

CN(C)CCSc1n[nH]c(=O)[nH]c1=O
inactive: [1] 2.4% | [2] -6.35% | [3] -7.35% | [4] -23.4% | [5] -16.1% | [6] -3.45%

O=C(/N=C1\N=Nc2nc(C(C(=O)c3cccc([N+](=O)[O-])c3Cl)c3nc4n(c3O)/C(=N/C(=O)Nc3ccc(Cl)cc3)N=N4)c(O)n21)Nc1ccc(Cl)cc1 (stereo unspecified)
inactive: [1] 9.35% | [2] -8.2% | [3] 5.25% | [4] -6.65% | [5] 0.7% | [6] 7.1%

O=C1/C(=N\O)C2CCC1C2 (stereo unspecified)
inactive: [1] -11.2% | [2] 0.75% | [3] 0.3% | [4] 2.5% | [5] -9.2% | [6] 0.85%

NCCCc1c(-c2ccccc2)nc(N)[nH]c1=O
inactive: [1] -3.15% | [2] -15% | [3] -35.5% | [4] -28.4% | [5] -58% | [6] -3.05%

CCOC(=O)c1ccc(NC(=O)c2ccc(Cl)cc2Cl)cc1
inactive: [1] -7.7% | [2] 18.6% | [3] 6.5% | [4] -18.1% | [5] 36.6% | [6] -4.25%

C(=C/c1ccccn1)/c1ccccc1
inactive: [1] 39.4% | [2] 15.1% | [3] 21.3% | [4] 16.5% | [5] 14.6% | [6] 11.1%

O=C(NCc1ccccc1)/C(=C/c1ccc2c(c1)OCO2)NC(=O)c1ccccc1
inactive: [1] -42% | [2] -50.1% | [3] -28.5% | [4] -6.2% | [5] -15.2% | [6] -22.2%

Nc1nc(N)c2nc3c(nc2n1)C(=O)N(c1ccc(C(=O)O)cc1)C3
inactive: [1] 1.55% | [2] 34.9% | [3] 27.9% | [4] -2.8% | [5] 32.1% | [6] 23.2%

N=c1ncn(C/C=C/c2ccccc2)c2nc[nH]c12
inactive: [1] -12.7% | [2] -28.4% | [3] -8.55% | [4] -11.4% | [5] -63.3% | [6] 5%

Cc1ccc(NCC(=O)N2CC(=O)Nc3ccccc32)cc1
inactive: [1] -28.6% | [2] -21% | [3] -35.2% | [4] -4.45% | [5] -23.2% | [6] -15.8%

Cc1nc2c(=O)n(C)c(=O)n(C)c2nc1CCC(=O)O
inactive: [1] -16.1% | [2] -3.9% | [3] -1.4% | [4] -52.5% | [5] 5.2% | [6] -5.6%

N#CCCOCC(OCCC#N)C(OCCC#N)C(OCCC#N)C(COCCC#N)OCCC#N (stereo unspecified)
inactive: [1] -9.85% | [2] -14.6% | [3] -13.2% | [4] 6.15% | [5] 6.8% | [6] -13.2%

CC(Br)C(=O)c1ccc2ncccc2c1 (stereo unspecified)
inactive: [1] 5.15% | [2] -24.8% | [3] -7.6% | [4] -1.45% | [5] 12.8% | [6] 12.8%

C=Cc1ccc(S(N)(=O)=O)cc1
inactive: [1] -7.45% | [2] 15.4% | [3] -7.55% | [4] -16.6% | [5] -12.7% | [6] -2.25%

O=C1C2=C(Nc3ccccc3N2)OC1c1ccccc1Cl (stereo unspecified)
inactive: [1] -0.95% | [2] -11.7% | [3] -22.1% | [4] 6.7% | [5] -21.8% | [6] 4%

CCC(C)c1cc(CN(C)C)cc(C(C)CC)c1O (stereo unspecified)
inactive: [1] 13.1% | [2] 1.1% | [3] 16.4% | [4] 13.8% | [5] 3.2% | [6] 9.05%

O=[N+]([O-])c1ccc(CCn2cnc3c(N(CCO)CCO)ncnc32)cc1
inactive: [1] -7.85% | [2] -0.9% | [3] 3.6% | [4] -54.3% | [5] 6.95% | [6] -14.3%

CCOC(=O)C(=O)Nc1c(C)cccc1CC
inactive: [1] 0.15% | [2] -4.1% | [3] -5.05% | [4] -16.4% | [5] 6.2% | [6] -1.05%

C/C=C/C(=O)OC/C=C(\C)CCC=C(C)C
inactive: [1] -26.4% | [2] -44.9% | [3] -6.7% | [4] -4.3% | [5] -39.7% | [6] -16.7%

COC(=O)C(=O)c1c2ccccc2n2ccc3c4ccccc4[nH]c3c12
inactive: [1] 25.9% | [2] 8.9% | [3] -5.75% | [4] 10.1% | [5] 9.6% | [6] 10.5%

CCCCCCC(O)C/C=C/CCCCCC/C(C(=O)OC)=C(/O)C(=O)OCC (stereo unspecified)
inactive: [1] 3.3% | [2] -3.35% | [3] 11.5% | [4] -27.6% | [5] -6.7% | [6] 1.1%

O=Cc1ccc(OC(=O)c2ccccc2)cc1
inactive: [1] -6.35% | [2] -25.6% | [3] 13.3% | [4] -13.3% | [5] -1.25% | [6] 3.95%

C/C=C\c1ccc(OCCOC(C)=O)c(OC)c1
inactive: [1] 12% | [2] -13.6% | [3] -3.4% | [4] -28.2% | [5] -9.95% | [6] -15.8%

CCCCCC(Oc1ccc(Cl)cc1)C(=O)OCC (stereo unspecified)
inactive: [1] 22.8% | [2] 9.1% | [3] 14.9% | [4] 1.45% | [5] 15% | [6] 17.2%

COc1cc2cc[n+]3c(C)c4ccc(OC)c(OC)c4cc3c2cc1OC (tested in a mixture with another compound)
inactive: [1] -4.15% | [2] 17.2% | [3] -5.3% | [4] -10.8% | [5] -3.55% | [6] 6.65%
